CHO-K1 Ca PAM: counter-screen for M1 PAMs: effect in parental CHO-K1 cells; ATP EC20, Fluo-8 calcium fluorescence; 0% at ATP EC20, 100% at ATP max; activation, % at 3 µM; 360,000 tested, 0.02% active; AID 602247;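 active means activation above the run cutoff, the mean activation of all test compounds plus 3 SD, cut at about 40% in these data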;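 further: peak over basal fluorescence ratio in a 140 s read after ATP addition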
M4 ag: agonists of human muscarinic M4 receptor (CHRM4) | P08173 | CHO-K1 hM4/Gqi5, Fluo-8 calcium fluorescence; vehicle 0%, full acetylcholine response 100% | activation, % at 3 µM | 360,000 tested, 0.14% active;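 active means activation above the run mean over all test wells plus 3 SD, cut at about 32% in these data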;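 further: peak over basal fluorescence ratio per well then scaled between controls; 0% = DMSO wells and 100% = acetylcholine at EC100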
Target sequence (P08173 whole entry, looked up): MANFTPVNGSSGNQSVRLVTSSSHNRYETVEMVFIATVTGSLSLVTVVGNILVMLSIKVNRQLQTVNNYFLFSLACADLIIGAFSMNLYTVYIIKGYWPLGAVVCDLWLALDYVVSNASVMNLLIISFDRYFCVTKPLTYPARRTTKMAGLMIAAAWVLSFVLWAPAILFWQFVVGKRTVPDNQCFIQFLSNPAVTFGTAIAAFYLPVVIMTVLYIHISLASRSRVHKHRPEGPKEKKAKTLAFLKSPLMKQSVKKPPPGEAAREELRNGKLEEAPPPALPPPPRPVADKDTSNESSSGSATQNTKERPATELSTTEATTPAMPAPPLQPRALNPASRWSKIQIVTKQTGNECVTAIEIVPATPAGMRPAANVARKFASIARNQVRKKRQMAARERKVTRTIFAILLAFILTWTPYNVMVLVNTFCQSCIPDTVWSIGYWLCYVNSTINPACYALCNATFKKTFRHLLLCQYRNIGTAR
CHO-K1 Ca ag: nonselective activator or artifact in parental CHO-K1 cells | Fluo-8 calcium fluorescence; scaled to maximal ATP response, vehicle zero | activation, % at 3 µM | 360,000 tested, 0.48% active; in the data active means activation above about 15%;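 further: untransfected CHO-K1 host cells lacking M1 receptor as counterscreen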
CHRM4 antagonist: blocks acetylcholine activation of human M4 receptor; P08173; CHO-hM4 cells, ACh EC80, Fluo-8 calcium fluorescence; inhibition, % at 3 µM; 360,000 tested, 0.73% active;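 active means inhibition above its plate's cutoff, the mean inhibition of sample wells plus 3 SD, cut at about 27% in these data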;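 further: 0% = acetylcholine EC80 with DMSO and 100% = DMSO without agonist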
CHO-K1 Ca antag: M1 antagonist counterscreen hit in parental CHO-K1 cells; ATP-induced calcium, Fluo-8 fluorescence; inhibition, % at 3 µM; 360,000 tested, 0.6% active;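 active means inhibition above a per-plate cutoff, the plate's mean sample inhibition plus 3 SD, cut at about 24% in these data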;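 further: 0% = DMSO plus EC80 ATP and 100% = DMSO alone without ATP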
M4 PAM: potentiates acetylcholine response at human M4 receptor. CHO-K1 hM4/Gqi5, Fluo-8 calcium fluorescence, ACh EC20; 0% = ACh EC20, 100% = maximal ACh. activation, % at 3 µM. 360,000 tested, 0.4% active;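 active means activation above its plate's cutoff, the mean activation of sample wells plus 3 SD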
Active calls of the source: *. In the library only some 2% were active in any assay of this set; here they are far more common.

SMILES	CHO-K1 Ca PAM	M4 ag	CHO-K1 Ca ag	CHRM4 antagonist	CHO-K1 Ca antag	M4 PAM
COC(=O)c1sc2nc[nH]c(=O)c2c1C	-4.8	-0.1	-0.2	9.1	16.5	-1.2
CCOC(=O)/C=C1\SCC(=O)N1CC(=O)NC(C)c1ccc(F)cc1 (stereo not drawn)	11.0	3.0	1.2	10.9	-6.1	4.3
CC(C)c1c(C(=O)N/N=C/c2ccoc2)nnn1-c1nonc1N	3.4	2.0	2.3	-25.6	-22.3	-3.1
CC(OC(=O)CCCN=C1NS(=O)(=O)c2ccccc21)C(=O)c1ccccc1 (stereo not drawn)	6.0	18.4	16.0*	-10.9	-4.1	2.6
CC(=O)N/C(=C\c1ccccc1)C(=O)OCc1cccc(S(=O)(=O)N(C)C)c1	-4.9	13.9	15.5*	0.6	-3.2	-6.2
COc1cc(C(=O)NNC(=S)NC(=O)c2ccccc2C)cc(OC)c1OC	5.8	20.8	23.7*	-2.2	5.8	-5.3
COc1ccc(C2Nc3ccccc3C(=O)N2c2ccc(C)cc2)cc1Cn1cc([N+](=O)[O-])cn1 (stereo not drawn)	-13.2	8.7	1.2	-1.6	-7.3	-6.0
COc1ccccc1NC(=O)CSc1nc2ccccc2cc1Cc1ccccc1	41.7*	0.5	0.8	-6.7	-10.7	-1.2
Cc1ccc(S(=O)(=O)CCC(=O)OCC(=O)Nc2ccc(N3CCOCC3)cc2)cc1	-8.1	1.6	-0.1	0.3	-8.8	-5.7
COc1cc(CCC(=O)NC2(C)CCS(=O)(=O)C2)cc(OC)c1OC (stereo not drawn)	16.7	-0.3	0.9	0.3	-14.6	3.9
O=C(O)/C=C/C(=O)N1CCN(C(c2ccccc2)c2ccccc2)CC1	2.0	0.7	1.8	29.5*	-1.7	-36.5
COc1ccc(C(C(=O)NCC2CCCO2)N(C(=O)CNC(=O)c2ccco2)c2ccccc2)cc1OC (stereo not drawn)	1.8	1.3	0.2	-10.3	1.2	5.2
CCC1Oc2ccccc2N(CC(=O)NCCCN2CCC(C)CC2)C1=O (stereo not drawn)	1.3	0.9	0.0	3.4	-11.7	2.3
CN1CCN(c2ncnc3c2ncn3[C@H]2CN(Cc3ccc(F)cc3)C[C@@H](CO)O2)CC1	-12.7	1.1	0.1	5.5	25.1*	0.5
COc1ccccc1NC(=O)CSc1nnc(COc2ccccc2C)o1	3.0	3.0	1.3	100.3*	2.6	-24.3
O=[N+]([O-])c1ccccc1NCCOc1ccccc1	-4.4	-3.0	-0.1	-3.5	-0.8	0.7
CC(NC(=O)Cn1ccsc1=N)C12CC3CC(CC(C3)C1)C2 (stereo not drawn)	21.9	6.5	1.4	-6.6	-11.7	-3.5
O=C(Nc1ccc(Oc2cccnc2)cc1)C1CCN(Cc2ccccc2)CC1	-9.6	3.5	0.7	-3.3	6.2	-2.0
OCCN(CC#CC(O)(c1ccccc1)c1cccc(F)c1)CCO (stereo not drawn)	20.1	0.5	0.1	-14.3	-19.2	-8.1
COc1ccccc1CNC(=O)c1n[nH]c2ccccc12	8.7	1.4	17.1*	-6.1	7.8	-1.1
NS(=O)(=O)c1ccc(CNC(=O)NC23CC4CC(CC(C4)C2)C3)cc1	10.9	0.6	0.1	-2.1	-7.9	-0.6
COc1ccc(N2C3=C(CC4=C2CCCC4=O)C(=O)CCC3)cc1	11.8	1.2	-0.2	-10.7	-1.5	4.2
COc1ccc(S(=O)(=O)N2CCOCC2)cc1NC(=O)COc1ccc2c(C)cc(=O)oc2c1	2.9	1.3	0.2	1.4	-11.3	-2.4
Nc1c(Cl)ncnc1N/N=C/c1cccc(O)c1	13.5	0.7	0.3	-13.2	-5.3	5.0
CCOC(=O)/C=c1\s/c(=C\c2ccc(C)cc2)c(=O)n1CC(=O)NCc1ccco1	0.1	1.5	-0.3	-17.3	3.5	18.9*
SMILES	CHO-K1 Ca PAM	M4 ag	CHO-K1 Ca ag	CHRM4 antagonist	CHO-K1 Ca antag	M4 PAM
CCC(=O)c1ccc(OC(=O)c2ccc(Br)o2)cc1	0.2	33.0*	43.1*	1.5	-0.2	-9.7
COc1ccc(C(CNC(=O)c2oc3ccc(OC)cc3c2C)N2CCCC2)cc1 (stereo not drawn)	-29.8	0.8	-0.2	-6.9	30.1*	4.7
Cc1ccc(NC(=O)Cn2c(=O)oc3ccccc32)cc1C	15.6	1.3	12.3	-1.0	-0.1	-1.1
CC1=C(C(=O)OC2CCCCCC2)C(c2ccc(C)o2)C2=C(CCCC2=O)N1 (stereo not drawn)	-3.3	2.1	0.3	-4.0	12.9	2.8
Cc1ccc(S(=O)(=O)Nc2ccc(N3CCOCC3)cc2)cc1[N+](=O)[O-]	-12.0	2.5	0.9	-5.7	-2.5	8.7
COc1ccc(C(=O)NC(C)CCc2ccccc2)cc1[N+](=O)[O-] (stereo not drawn)	3.4	2.9	2.3	-3.5	-3.0	0.9
CCOC(=O)CSc1nc2c(sc(=S)n2-c2ccccc2OC)c(=O)n1Cc1ccco1	-1.2	-0.7	0.3	25.0	28.5*	12.8
CC(=O)c1cccc(NC(=S)NCCc2ccc(Cl)cc2)c1	-8.3	13.2	8.6	3.3	-2.7	-15.4
COc1ccc2c(c1)C1(Nc3ccccc3-c3nc4ccccc4n31)C(=O)N2 (stereo not drawn)	12.6	6.4	37.4*	4.8	3.6	-3.9
CC1Cc2cc(C3(O)C(=O)c4ccccc4C3=O)ccc2N1 (stereo not drawn)	-7.9	0.1	0.5	31.2*	-16.9	-16.5
COc1cccc(NC(=S)NC(=O)Cc2ccc(Cl)cc2)c1	22.5	29.2	22.6*	-0.2	5.7	-4.6
Cc1nn(C)c(Oc2ccccc2)c1CCNC(=O)CC(C)C	18.1	7.6	3.6	-10.1	-8.8	-3.7
O=C(NCCN1CCCCC1)c1ccco1	17.4	0.1	0.0	-5.7	-6.9	1.1
CC(C)OCCCn1c(SCC(=O)N2CCCC2=O)nc2ccccc2c1=O	-15.6	7.8	15.3*	-1.9	7.8	1.8
O=C(C(=Cc1ccccc1)CN1CCCCC1)c1ccccc1	28.0	0.2	0.6	29.4*	-17.9	-9.4
Cc1ccc(OC(=O)c2ccc(Br)o2)cc1	12.2	23.4	27.3*	13.6	-9.6	14.9
Cc1nccc(-c2sc(-c3cccs3)nc2C)n1	-9.6	4.2	-0.3	21.4	2.5	68.7*
CN(C)CCC#CC(O)(c1ccccc1)c1ccccc1	20.2	0.5	10.2	31.6*	1.9	-14.9
COc1ccc(NC(=O)c2oc3ccc(S(=O)(=O)N4CCC5(CC4)OCCO5)cc3c2C)cc1	-2.2	32.4*	13.2	25.9	7.0	-9.9
CC(=O)Nc1ccc(C=NN=C2c3ccccc3-c3ccccc32)cc1	-14.6	2.4	-0.3	3.8	9.9	17.5*
COc1cc(C2C=C(c3cccs3)Nc3ncnn32)cc(OC)c1OC (stereo not drawn)	-2.1	34.5*	19.7*	10.3	3.5	-14.5
COc1ccc(CCNCCC(c2ccccc2)c2ccccc2)cc1OC	3.5	11.7	2.2	2.4	9.8	-8.6
